Here are results for 40 compounds from PubChem BioAssay (EPA / NIEHS).

SMILES strings stand for the structures. Where “and” joins values, the source holds several entries; their conditions need not be identical. Identical values can stand only once. Calls of active or inactive are those of the source. The calls were made as follows: active = hit-call score of the fitted dose curve at least 0.9, where 1 is the maximum; inactive = score below 0.9.

As usually defined, the AC50 is the midpoint of the concentration-response curve, whichever way the signal moves.

This experiment is described as follows: ATG_MRE_CIS: Attagene CIS-FACTORIAL HepG2 Assay for human Metal Responsive Element (MRE) (AID 2282954). Conditions: HepG2 MRE cis-reporter transcription, Attagene multiplex; actives raise or lower the signal. How it is done: ATG_CIS is a cell-based, multiplexed-readout assay that uses HepG2, a human liver cell line, with measurements taken at 24 hours after chemical dosing in a 24-well plate.ATG_MRE_CIS is one of 52 assay component(s) measured or calculated from the ATG_CIS assay. It is designed to make measurements of mRNA induction, a form of inducible reporter, as detected with fluorescence intensity signals by Reverse transcription polymerase chain reaction (RT-PCR) and Capillary electrophoresis technology.Data from the assay component ATG_MRE_CIS was analyzed into 1 assay endpoint. This assay endpoint, ATG_MRE_CIS, was analyzed with bidirectional fitting relative to DMSO as the negative control and baseline of activity. Using a type of inducible reporter, measures of mRNA for gain or loss-of-signal activity can be used to understand the reporter gene at the transcription factor-level as they relate to the gene MTF1. Furthermore, this assay endpoint can be referred to as a primary readout, because this assay has produced multiple assay endpoints where this one serves a reporter gene function. To generalize the intended target to other relatable targets, this assay endpoint is annotated to the dna binding intended target family, where the subfamily is zinc finger.
Human liver HepG2 cells are transiently transfected with multiple reporter transcription units (MRTUs) in 6-well plates using FuGene 6 reagent (Roche; 3 ml FuGene/1 mg DNA). The MRTU constructs are regulated by a cis-regulating element (promoter). […] A major difference between the CIS and TRANS system is that in CIS activities of endogenous TFs are measured, whereas the TRANS assay evaluates changes in activities of exogenous, chimeric NR-Gal4 proteins. […] At the end of 24 hour incubation, total RNA was isolated using TriZol reagent (Invitrogen). The isolated RNA is then reverse-transcribed using oligo(dT) primer and Mo-MLV reverse transcriptase (Invitrogen) with DNAse I (Ambion) treatment for 30 min. The one-tenth of the produced cDNA was amplified by PCR using Taq DNA polymerase (Invitrogen) and two reporter sequence-specific primers. The PCR products were fluorescently labeled by primer extension with 6-arboxyfluorescein (6-FAM) 5'-labeled reporter sequence-specific primer (2 min at 95 C, 20 s at 68 C and 10 min at 72 C) and these products were digested with 5U of HpaI (New England Biolabs) for 2h at 37 C. The fragments were purified using Qiaquick PCR columns (Qiagen), analyzed on an ABI 3130xL genetic analyzer (Applied Biosystems) with peak positions identified by using a set of X-rhodamine (ROX)-labeled MapMarker1000 molecular weight standards (BioVentures). The raw capillary electrophoresis data was processed using Attagraph software (Attagene).
Take `Nc1cc(Cl)c(N)c(Cl)c1`: the outcome was inactive.

Consider `CCO[Si](CCC(F)(F)C(F)(F)C(F)(F)C(F)(F)C(F)(F)C(F)(F)F)(OCC)OCC`, for which the compound was called inactive.

`CCCCOc1ccc(N)cc1`: the compound was classed as inactive.

`NC(=O)C(F)(F)C(F)(F)C(F)(F)C(F)(F)F`: the result was inactive.

Consider `c1ccc(-c2ccccc2-c2ccccc2)cc1`, for which the result was inactive.

For `O=C(O)C(F)(OC(F)(F)C(F)(OC(F)(F)C(F)(F)C(F)(F)F)C(F)(F)F)C(F)(F)F` (stereo not given), the call was inactive.

Turning to `c1ccc(B(c2ccccc2)c2ccccc2)cc1`, the AC50 is 51.6 µM (active).

On to `OC[C@@H](O)[C@@H](O)[C@H](O)[C@@H](O)CO`, for which the outcome was inactive.

As for `FC(F)(F)C(F)(F)CNCC(F)(F)C(F)(F)F`, the compound was called inactive.

Consider `FC(F)(F)C(F)(F)C(F)(F)N(C(F)(F)C(F)(F)C(F)(F)F)C(F)(F)C(F)(F)C(F)(F)F`, for which the compound was called inactive.

`CC(C)c1ccccc1N`: the compound was called inactive.

Regarding `CCN(Cc1cccc(S(=O)(=O)O)c1)c1ccc(C(=C2C=CC(=[N+](CC)Cc3cccc(S(=O)(=O)O)c3)C=C2)c2ccc(O)cc2S(=O)(=O)[O-])cc1`, the compound was called inactive.

In the case of `O=C(O)C(F)(OC(F)(F)C(F)(OC(F)(F)C(F)(OC(F)(F)C(F)(F)C(F)(F)F)C(F)(F)F)C(F)(F)F)C(F)(F)F` (stereo not given), the compound was classed as inactive.

In the case of `Nc1ccc(Oc2cccc(Oc3ccc(N)cc3)c2)cc1`, the half-maximal activity concentration (AC50) was 64.6 µM (active).

As for `O=S(=O)(OCC(F)F)C(F)(F)F`, the result was inactive.

With `[Co]`, the outcome was inactive.

With `CN(C)Cc1ccccc1O`, the result was inactive.

On to `CC/C=C\CCOC(C)=O`, for which the compound was called inactive.

For the compound `O=C(O)C(F)(F)C(F)(F)F`, the outcome was inactive.

For `FC(F)(Br)C(F)(F)C(F)(F)C(F)(F)C(F)(F)C(F)(F)Br`, the compound was called inactive.

As to `CCCCCC=O`, the compound was called inactive.

With `O=C(O)C(F)(F)C(F)(F)C(F)(F)C(F)(F)C(F)(F)C(F)(F)C(F)(F)C(F)(F)C(F)(F)C(F)(F)C(F)(F)C(F)(F)C(F)(F)F`, the result was inactive.

On to `C=CC(F)(F)C(F)(F)C(F)(F)C(F)(F)C(F)(F)C(F)(F)C(F)(F)C(F)(F)F`, for which the outcome was inactive.

Take `CO[Si](OC)(c1ccccc1)c1ccccc1`: the outcome was inactive.

As for `C=C(C)C(=O)OCCC(F)(F)C(F)(F)C(F)(F)C(F)(F)C(F)(C(F)(F)F)C(F)(F)F`, the compound was classed as inactive.

In the case of `O=C(Cl)C(F)(F)C(F)(F)C(F)(F)C(F)(F)C(F)(F)C(F)(F)C(F)(F)C(F)(F)F`, the concentration at half-maximal activity (AC50) is 48 µM (active).

For the compound `FC(F)(F)C(F)(F)C(F)(F)C(F)(F)C(F)(F)C(F)(F)C(F)(F)Br`, the outcome was inactive.

In the case of `CC(C)(C)c1ccc(OC2CCCCC2O)cc1` (stereo not given), the outcome was inactive.

Consider `O=C(O)C(F)(F)C(F)(F)C(F)(F)F`, for which the call was inactive.

`OCC(F)(F)C(F)(F)C(F)(F)F`: the call was inactive.

`O=P(O)(O)OCCC(F)(F)C(F)(F)C(F)(F)C(F)(F)C(F)(F)C(F)(F)F`: the result was inactive.

With `CCCCCCCOC(=O)c1ccccc1C(=O)OCCCCCCC`, the compound was classed as inactive.

Consider `Cc1ccc(S(=O)(=O)NCl)cc1`, for which the outcome was inactive.

For the compound `FC(F)(F)C(F)(F)C(F)(F)C(F)(F)C(F)(F)C(F)(F)C(F)(F)C(F)(F)CCS`, the outcome was inactive.

`COC(OC(C)=O)c1ccccc1` (stereo not given): the compound was classed as inactive.

On to `O=C(O)C(F)(F)C(F)(F)C(F)(F)C(F)(F)C(F)(F)C(F)(F)C(F)(F)C(F)(F)C(F)(F)C(F)(F)C(F)(F)C(F)(F)F`, for which the compound was called inactive.

`FC(F)(I)C(F)(F)C(F)(F)C(F)(F)I`: the compound was called inactive.

On to `FC1CC(F)(F)C(F)(F)C1(F)F` (stereo not given), for which the result was inactive.

Take `O=C(O)C(F)(F)C(F)(F)C(F)(F)C(F)(F)C(F)(F)C(F)(F)C(F)(F)C(F)(F)Cl`: the half-maximal activity concentration (AC50) is 55.5 µM (active) and 66.6 µM (active).

In the case of `FC(F)(F)C(F)(F)C(F)(F)CI`, the call was inactive.
